# Laboratory results taken from PubChem BioAssay (Tox21).
# Activity calls are given as the source filed them. Calls come from the whole dose curve; as a rule, active = well fitted curve in the direction sought with a large enough effect in the repeat runs; inconclusive = weak or mixed curves; inactive = flat fitted curve, though single readings scatter.
# Assay: qHTS assay to test for compound auto fluorescence at 590 nm (red) in HepG2 cell free culture (AID 720684)
# Conditions: cell-free medium autofluorescence, red 540/590 nm; series mostly up to 91.3 µM
# Text: U.S. Tox21 Program National Center for Advancing Translational Sciences [NCATS] NIH Chemical Genomics Center [NCGC] U.S. Environmental Protection Agency [EPA] National Institutes of Environmental Health Sciences [NIEHS] National Toxicology Program [NTP] U.S. Food and Drug Administration [FDA] Tox21 Assay Overview: Compound auto fluorescence often interferes with screening of the compound library against various biological targets and signaling pathways. Some of these compounds may have fluorophoric properties. Such properties may interfere with the assay outputs resulting in false positives and/or negatives. To decrease such complications and ensure the compound activities are relevant in terms of biological response, the Tox21 10K compound library was screened for auto fluorescence. From the fluorophores used as reporter signals in our screening assays, the auto fluorescence equivalencies of compounds against three fluorophores have been evaluated: Triamterene, Fluorescein and Rose Bengal sodium for blue, green and red fluorescence, respectively. The fluorescence intensities were measured using Excitation/Emission wavelengths at 405/460nm, 485/535nm and 540/590nm for blue, green and red labels, respectively. This assay includes the red fluorescence data.
# Tox21 Assay Protocol Summary: 5 uL of culture medium (MEM containing 10% FBS) per well was dispensed into black wall/clear bottom 1536-well plates using a Multidrop Combi Dispenser (ThermoFisher Scientific, Waltham, MA). After 23 nL compound or DMSO vehicle was transferred into assay plate by a pintool work station (Kalypsys, San Diego, CA), fluorescence intensities in the assay plates were measured by an Envision (PerkinElmer, Shelton, CT) plate reader using three labels for measuring blue, green and red fluorescence at […] 460, 535 and 590nm respectively.
# % is set by controls: 0 for no effect and ±100 for the full control effect.
Compound,outcome,"fluorescence, % of Rose Bengal"
CC1(CO)CN(c2ccccc2)NC1=O (stereo not given),inactive,–
CC(=O)c1ccc2c(c1)Cc1ccccc1-2,inactive,–
CC(=O)OC(C)OC(=O)C(C)c1ccc(-c2ccccc2)c(F)c1 (stereo not given),inactive,–
O=C(CCN1CCN(CCO)CC1)N1c2ccccc2Sc2ccc(C(F)(F)F)cc21,inactive,–
CC(C)(C)NC(N)=O,inactive,–
CC(C)NCC(O)COc1ccc(COCCOC(C)C)cc1 (stereo not given),inactive,–
C=C(C)C(=O)OCCNC(C)(C)C,inactive,–
CC(=O)N[C@@H](CCC(=O)O)C(=O)O,inactive,–
O=P(O)(O)OP(=O)(O)O,inactive,–
CC(C)CC(=O)O,inactive,–
O=C1c2cccc3c2[C@H](CCC3)CN1[C@@H]1CN2CCC1CC2,inactive,–
Cc1ccc(C=O)cc1C,inactive,–
c1ccc2c(c1)ccc1c3ccccc3ccc21,inactive,–
O=C(CS(=O)Cc1ccco1)NC/C=C\COc1cc(CN2CCCCC2)ccn1 (stereo not given),inactive,–
CCOC(=O)/C=C/c1ccccc1,inactive,–
CCCCN,inactive,–
OCCN(CCO)c1cccc(Cl)c1,inactive,–
O=C(OCC1(COC(=O)c2cccnc2)CCCC(COC(=O)c2cccnc2)(COC(=O)c2cccnc2)C1O)c1cccnc1,inactive,–
CCCCNC1CC(C)(C)NC(C)(C)C1,inactive,–
CC(C)CCCCOC(=O)c1ccccc1C(=O)OCCCCC(C)C,inactive,–

Compound,outcome,"fluorescence, % of Rose Bengal"
CCCCCCCC/C=C\CCCCCCCC(=O)OCCCC,–,0.134% [at 18.6 µM] (inactive)
Nc1ccc2cc(S(=O)(=O)O)cc(O)c2c1,inactive,–
CC(=O)Nc1ccc(S(=O)(=O)Cl)cc1,inactive,–
O=S(O)(O)=S,–,-0.0109% [at 3.72 µM] (inactive)
CCNC(=O)C1CC(C)CCC1C(C)C (stereo not given),inactive,–
COC(=O)[C@@H]1[C@H]2C[C@H]3c4[nH]c5ccccc5c4CCN3C[C@@H]2CC[C@@H]1O,inactive,–
Cc1c(I)c(=O)n(-c2ccccc2)n1C,inactive,–
COc1ccc(C2CNC(=O)C2)cc1OC1CCCC1 (stereo not given),–,0.472% [at 18.6 µM] (inactive)
NCCN1CCOCC1,inactive,–
BrCCCCCBr,inactive,–
O=C(O)Cc1ccc(Cl)cc1Cl,inactive,–
Cc1ccccc1N=O,inactive,–
CCCCCCN,inactive,–
O=Cc1ccc(Cl)c(Cl)c1,inactive,–
CC(C)OC(=O)CCCCC(=O)OC(C)C,inactive,–
Oc1cn2c(n1)Nc1ccc(Cl)c(Cl)c1C2,inactive,–
CCCCCCOC(=O)CC,inactive,–
N[C@@H](CCC(=O)N[C@@H](CS)C(=O)NCC(=O)O)C(=O)O,inactive,–
CC(C)NCC(O)COc1cccc2[nH]ccc12 (stereo not given),inactive,–
CCOc1cc(NC(C)=O)ccc1C(=O)OC,inactive,–
